The record followed here is PubChem BioAssay (NCATS).

Records with an inconclusive call do not appear. Values without a mark were called inactive. Calls come from the whole dose curve; as a rule, active = well fitted curve in the direction sought with a large enough effect; inconclusive = small, poorly fitted or top-dose-only effect, or effect the other way, or another doubt; inactive = no such curve, though single readings can be large or run the other way. Bridge positions count the residues as written; N and C are the ends. Square brackets hold non-standard residues; d marks the D form. Side chains are listed from the residue outwards. Peptide text beside a SMILES is read from it. * marks the point of attachment. Phg(4-OMe) = COc1ccc([C@H](N)C(=O)O)cc1; d(aIle) = CC[C@H](C)[C@@H](N)C(=O)O; d(aThr) = C[C@@H](O)[C@@H](N)C(=O)O; NMeF = CN[C@@H](Cc1ccccc1)C(=O)O; Isobutyryl = CC(C)C(=O)*

A short description of this assay: 10-beta competent E. coli microbial cell viability qHTS against the NCATS CANVASS Library (AID 1347376). Note: 0% is about no effect. To be noted: E. coli 10-beta viability, BacTiter-Glo ATP luminescence, overnight; series mostly up to 46.1 µM; activity change, negative = cytotoxic: at the top concentration. Put shortly:
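10-beta competent E. coli (0.2 OD) were exposed overnight at 37C to compounds in an 11-point series. Viability was read as ATP-dependent BacTiter-Glo luminescence after 20 min at room temperature.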
Take `CC(C)=CCC[C@]12c3cc4c(cc3CC[C@@]1(C)[C@H](C)CC[C@@H]2O)[nH]c1ccccc14`: the “activity change, negative = cytotoxic” value is -14.2%. As for `C/C=C/C1C=CC2CC(C)CC(C)C2C1C(=O)CC(=O)NC(CO)C/C=C/CCCCC` (centres undefined), the figure is -3.54%; as for `C=C1CC[C@@H](Br)C(C)(C)[C@]12CC=C(C)C(=O)C2`, -2.29%; as for `C=CC(CCCCC)C1C(=O)NC(=O)C1C(=O)C1C(/C=C/C)C=CC2CC(C(=O)O)CC(C)C21` (centres undefined), -16.7%.

For the molecule `COc1cc(/C=C/C(=O)OC[C@@H](Cc2ccc(O)c(OC)c2)[C@@H](COC(=O)/C=C/c2ccc(O)c(OC)c2)Cc2ccc(O)c(OC)c2)ccc1O`, the “activity change, negative = cytotoxic” value was -11.4%. As for `C=C[C@@]1(C)CC[C@@H]([C@H](C)C(=O)/C=C/C(C)(C)O)O1`, the figure is -5.22%.

For the molecule `O=C1CC2OCC=C3CN4C5CC3C2[C@@H]2N1c1ccccc1[C@]52C[C@@H]4C1=C[C@H]2C3CC4N(CC[C@@]45c4ccccc4N(C1=O)[C@@H]25)C/C3=C/CO` (some centres undefined), the “activity change, negative = cytotoxic” value was 5.39%. As for `C=C1CC[C@@H](O[C@H]2C[C@@](O)([C@H](C)NC(=O)c3[nH]c(C)c(Cl)c3Cl)[C@H](O)[C@@H](C)O2)[C@@H]2C=C[C@H](C)C(/C(O)=C3/C(=O)[C@H](C(C)C)N([C@@H]4O[C@H](C)[C@H](OC(N)=O)[C@H](OC(C)=O)[C@@H]4OC)C3=O)[C@@H]12` (some centres undefined), the figure is 20%; as for `CC[C@H](C)[C@H]1NC(=O)[C@@H](NC(=O)C(C)C)[C@@H](C)OC(=O)[C@H](COC(=O)CNC(C)=O)NC(=O)[C@@H]([C@@H](C)O)NC(=O)[C@H](Cc2ccccc2)N(C)C(=O)[C@H](c2ccc(OC)cc2)NC1=O` (Isobutyryl-T[d(aIle)][Phg(4-OMe)][NMeF][d(aThr)]S([Gly-Ac]); ester 1-C), -6.49%.
